# From PubChem BioAssay
# HT1080 IDH1KD tx: kills HT-1080 cells with IDH1 knockdown; AID 686971; 360,000 compounds, 2% hits; Potency, µM (top dose mostly 46.1 µM), for the others: at the highest dose activity, negative = toxicity, most hits filed as cytotoxic; HT-1080 IDH1 knockdown viability, ATP luminescence, 48 h;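 note: 0% = DMSO wells and -100% = cell-free medium wells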
#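 Viability of IDH1-knockdown HT-1080 fibrosarcoma cells was assessed by CellTiter-Glo after 48 h at 37 °C with titrated compound; concentration-effect curves were classified by fit quality and response size.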
# KB-3-1 cytotox: KB-3-1 parental cell cytotoxicity. KB-3-1 viability, CellTiter-Glo ATP luminescence, 72 h. AID 1347075. 400,000 compounds, 1.4% hits. Potency, µM (highest dose often 46.1 µM), most hits filed as cytotoxic; note: % is set by controls: 0 for no effect and ±100 for the full control effect; nearly all actives have a fitted effect of over 60% in size
#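 KB-3-1 cells, DMEM (no phenol red) + 10% FBS; compound by pin transfer, 72 h, 37 °C. Readout: CellTiter-Glo luminescence after 10 min. Data normalized, curve-fitted.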
# KB-V1 MDR tox: KB-V1 MDR subline cytotoxicity; KB-V1 MDR cells viability, CellTiter-Glo, 72 h; Potency, µM (titrated, usually from 46.1 µM), usual class: cytotoxic; 400,000 compounds, 3.4% hits; note: % is set by controls: 0 for no effect and ±100 for the full control effect; nearly all actives have a fitted effect of over 60% in size
#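 Compound-treated KB-V1 multidrug-resistant cells, 72 h, 37 degrees C; viability by CellTiter-Glo. Fitted qHTS curves give the values.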
# ATXN2 expr inh: reduces ATXN2 reporter expression in HEK-293 cells; HEK-293 ATXN2-luciferase reporter, luminescence, 24 h; Potency, µM (doses to about 57 µM), for the others: at the highest dose activity change, negative = inhibition, hits mostly inhibitors; 360,000 compounds, 0.72% hits; note: % is set by controls: 0 for no effect and ±100 for the full control effect; nearly all actives have a fitted effect of over 55% in size
#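 ATXN2-luciferase reporter cells (luciferase flanked by upstream and downstream ATXN2 gene portions) were treated 24 h at 37 °C with compounds at up to 57 uM. SteadyGlo luminescence gave expression; GF-AFC fluorescence gave viability.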
# ATXN viability: reduces viability in counter-screen for ATXN expression inhibitors | S2 cells (HEK-293 line with an ATXN2-luciferase reporter) viability, CellTiter-Fluor protease fluorescence, 24 h | Potency, µM (doses to about 56.7 µM), actives largely listed as cytotoxic | 400,000 compounds, 0.49% hits | AID 651635; note: nearly all actives have a fitted effect of over 40% in size
# HT1080NT lethal: kills 2HG-producing HT-1080-NT fibrosarcoma cells; HT-1080-NT fibrosarcoma viability, CellTiter-Glo ATP luminescence, 48 h; 360,000 compounds, 1.6% hits; AID 686970; Potency, µM (top dose mostly 46.1 µM), for inactives: at the highest dose activity, negative = less viability, most hits filed as cytotoxic;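 note: NT is the 2HG producing partner of a matched IDH1 knockdown line; 0% = DMSO-treated cells and -100% = media-only wells without cells; nearly all actives have a fitted effect of over 55% in size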
#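 750 cells/well, RPMI + 5% FBS; 2 h settle, compound pin-transfer, 48 h at 37 degrees C. CellTiter-Glo 10 min RT, luminescence. Normalized to DMSO and media-only wells.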
# * = called active by the depositor; i = inactive; ? = inconclusive; . = no result shown; [ ] = another dose, or the depositor's remark. Hits are enriched below; roughly 6.2% of the tested compounds scored in any of these assays. Calls come from the whole dose curve; as a rule, active = well fitted curve in the direction sought with a large enough effect; inconclusive = small, poorly fitted or top-dose-only effect, or another doubt; inactive = no such curve, though single readings can be large; an effect the other way counts as inactive or inconclusive. Potency is the fitted concentration of half-maximal effect.
SMILES,HT1080 IDH1KD tx,KB-3-1 cytotox,KB-V1 MDR tox,ATXN2 expr inh,ATXN viability,HT1080NT lethal
Cc1ccc(C(C(=O)NC2CCCC2)N(C(=O)Cc2cccs2)c2ccc(C)c(C)c2)o1 (stereo unspecified),?,i,20.6µM*,-23.9%,i,0.0%
CCOC(=O)[C@]12CCCC=C1N(Cc1ccccc1)C(=O)[C@H](CC(=O)N1CCN(C(=O)c3ccco3)CC1)C2,3.4%,i,i,.,.,-1.0%
N#Cc1cc2sc3nnc(-c4ccncc4)n3c2cc1C#N,?,6.51µM*,2.06µM*,26.7%,i,?
Cc1cccc(NC(=O)c2ccc(-n3cnc4cccnc43)cc2)c1C,.,?,i,21.7%,i,.
CCOc1ccc2[nH]c3c(N4CCC5(CC4)OCCO5)ncnc3c2c1,23.1µM*,?,?,?,i,?
COc1cc(NC(=O)C(Cc2ccccc2)NS(=O)(=O)c2cccs2)cc(OC)c1 (stereo unspecified),.,?,?,-12.4%,i,.
CCCc1nc2ccc(Br)cn2c1Cc1ccccc1OC,?,?,i,?,22.4µM*,?
S=C1SCN(Cc2cccnc2)CN1Cc1ccccc1,20.6µM*,i,i,?,?,?
O=C(C1CC=CCC1)N1CCC(CO)(Cc2ccc(Cl)cc2)CC1 (stereo unspecified),2.1%,?,11.6µM*,.,i,-19.8%
C=C(C)C1CC=C(C)/C(=N/NC(=O)c2ccc(NC(=O)CC)cc2)C1 (stereo unspecified),-28.3%,i,14.6µM*,7.9%,i,18.6%
CN(C)Cc1csc(NC(=O)Nc2ccccc2Cc2ccccc2)n1,?,i,i,-1.7%,?,14.6µM*
COc1cccc2c1C(CCCC(=O)O)CCC2 (stereo unspecified),4.3%,i,i,-9.5%,i,0.0%
COc1cc(N=Nc2cccc(S(N)(=O)=O)c2)c2ccccc2c1N,14.6µM*,23.1µM*,i,25.0%,.,20.6µM*
Cc1ccc(/C=C2\SC(=S)N(CCCC(=O)Nc3ccc(O)cc3)C2=O)cc1,-10.5%,i,i,10µM*,i,-1.9%
COc1ccc(F)c(CN2CCOc3ccc(CN4CCC(O)(c5cccnc5)CC4)cc3C2)c1,.,.,.,.,i,.
Cc1cc(C)c(S(=O)(=O)N2CCN(C(=O)c3ccc(-n4nc(C)c(Cl)c4C)cc3)CC2)c(C)c1,-20.4%,?,i,-26.7%,i,-18.3%
Cn1c(-c2ccc3ccccc3n2)[n+](C)c2ccccc21,?,9.2µM*,?,21.3%,i,?
COc1cccc(C2=CC(c3cccc(OC)c3OC(F)F)n3nnnc3N2)c1 (stereo unspecified),-21.3%,i,i,1.8%,i,-3.8%
O=C(Nc1ccc(S(=O)(=O)N2CCOCC2)cc1)c1ccc(CN2CCc3ccccc3C2)cc1,20.6µM*,?,2.91µM*,?,i,?
N#CC(c1ccccc1)c1ccc([N+](=O)[O-])cc1 (stereo unspecified),6.0%,20.6µM*,i,-1.5%,i,-1.4%
Cn1nc(-c2ccccc2)nc1-c1ccccc1,-3.5%,i,i,46.4%,i,-4.1%
Cc1oc2c(c1C(=O)O)C(=O)c1ccccc1C2=O,-12.9%,?,i,-11.8%,i,2.6%
CC(=O)Oc1ccc(-c2nc(-c3ccccc3)no2)cc1,.,?,i,.,.,.
CC1CC(C)CN(CCCNC(=O)c2cc3c(s2)-c2ccccc2OC3)C1 (stereo unspecified),18.4µM*,?,i,25.1µM*,?,18.4µM*
CN(C)c1cc[n+](CC(=O)Nc2c(Cl)cc(Cl)cc2Cl)cc1,-26.9%,8.2µM*,i,-10.9%,i,-6.8%
SMILES,HT1080 IDH1KD tx,KB-3-1 cytotox,KB-V1 MDR tox,ATXN2 expr inh,ATXN viability,HT1080NT lethal
COc1cc(/C=C2\NC(=S)N(C)C2=O)ccc1O,12.4%,i,i,-0.1%,?,6.4%
C[C@@H]1CN([C@H](C)CO)S(=O)(=O)c2ccc(C3=CCCCC3)cc2O[C@H]1CN(C)C(=O)Cc1cccnc1,1.1%,i,i,-5.8%,?,0.3%
CC1(C(=O)NCc2cccc(C(F)(F)F)c2)CCN1Cc1ccc(-c2ccccc2)o1 (stereo unspecified),?,i,?,?,i,?
CC(C)COc1ccc(CSCCNC(=S)Nc2ccccc2)cc1,?,i,25.9µM*,-19.9%,i,?
CCc1ccc(-c2nn(Cc3ccccc3)cc2C(=O)NCC2CCCO2)cc1 (stereo unspecified),3.3%,i,i,1.6%,?,4.8%
Cc1ccc(C2CC(c3ccc(NS(C)(=O)=O)cc3)=NN2C(=O)c2ccco2)cc1 (stereo unspecified),-23.8%,i,i,-12.3%,i,-13.4%
Cc1nc2cc(NC(=O)[C@@H]3C[C@@H](Sc4ccccn4)CN3Cc3cccc(F)c3)ccc2s1,.,.,.,.,i,.
Cc1cc(C)cc(-n2c(C)cc(C(=O)C(=O)Nc3nnc(C)s3)c2C)c1,.,i,i,-2.9%,i,.
CCOC(=O)c1ccc(-n2c(O)c(/C=N/NC(=O)C3COc4ccccc4O3)c3ccccc3c2=O)cc1 (stereo unspecified),-13.3%,i,16.4µM*,-26.8%,i,-12.8%
COc1ccc(-c2cn3c(C)c(C(=O)Nc4cccc(C)n4)sc3n2)cc1,-9.9%,i,20.6µM*,2.7%,i,-17.7%
